The full ranking holds about 110,000 compounds; the median of “z-score” is about -0.1, and the highest 2% start at about 2. For the sample, the highest values were picked, then their nearest neighbours and some compounds at random. Activity calls are given as the source filed them.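 Rule for the calls: active = z-score in the third read window above 3 or below -3; inactive = the rest.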
biological target: Metabotropic glutamate receptor 8 (Rattus norvegicus) (UniProt P70579); assay: rat mGluR8 modulators via GIRK flux, primary screen, cell-based, thallium flux, HTS (AID 488969); conditions: HEK293 rat mGluR8, GIRK (G protein-gated inwardly rectifying potassium channel) thallium flux, FluoZin2; at 10 µM; stronger effect = higher value; submaximal glutamate (EC20) added with thallium
Sequence (P70579 whole entry, looked up): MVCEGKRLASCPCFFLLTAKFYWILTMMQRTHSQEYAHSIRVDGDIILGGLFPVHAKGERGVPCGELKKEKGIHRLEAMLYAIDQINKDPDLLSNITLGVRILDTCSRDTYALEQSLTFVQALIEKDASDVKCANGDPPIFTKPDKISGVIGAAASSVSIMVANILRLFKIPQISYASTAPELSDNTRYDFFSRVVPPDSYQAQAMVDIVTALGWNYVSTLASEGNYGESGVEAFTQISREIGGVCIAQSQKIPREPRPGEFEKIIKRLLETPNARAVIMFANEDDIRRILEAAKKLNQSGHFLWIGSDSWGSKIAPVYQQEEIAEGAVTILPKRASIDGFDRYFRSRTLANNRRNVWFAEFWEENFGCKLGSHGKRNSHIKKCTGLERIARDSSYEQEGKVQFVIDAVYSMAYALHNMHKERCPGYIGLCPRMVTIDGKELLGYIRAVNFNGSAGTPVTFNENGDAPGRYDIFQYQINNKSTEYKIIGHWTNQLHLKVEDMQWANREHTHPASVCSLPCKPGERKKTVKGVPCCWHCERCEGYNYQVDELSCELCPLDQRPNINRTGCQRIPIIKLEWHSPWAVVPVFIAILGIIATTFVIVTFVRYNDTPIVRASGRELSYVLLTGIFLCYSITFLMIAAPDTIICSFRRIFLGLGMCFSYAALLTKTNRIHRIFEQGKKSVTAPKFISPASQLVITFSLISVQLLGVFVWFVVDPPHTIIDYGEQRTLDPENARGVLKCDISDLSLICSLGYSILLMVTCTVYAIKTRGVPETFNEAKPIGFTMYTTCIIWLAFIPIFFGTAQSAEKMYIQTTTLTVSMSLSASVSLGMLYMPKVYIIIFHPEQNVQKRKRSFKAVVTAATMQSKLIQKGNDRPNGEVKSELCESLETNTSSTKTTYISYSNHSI

Compound	z-score
C/C(=N\NC(=O)c1cccc(C)c1)c1cccc(NC(=O)c2ccco2)c1	-0.159
COCCNC(=O)c1onc(CSc2ccc(C)c(C)c2)c1C(=O)O	-0.0285
CCOCCCNC(=O)/C(C#N)=C/c1ccc(-c2ccc(S(=O)(=O)N3CCOCC3)cc2)o1	2.32
COc1cccc2c1OC[C@@H](CO)[C@H]2N(C)C(=O)Nc1ccc(Cl)cc1Cl	0.0803
O=c1c2c(nc3cc(-c4cccc(Cl)c4)[nH]n13)CCC2	0.391
Cc1cccc(/C=N/n2c(-c3ccccn3)n[nH]c2=S)c1	-0.174
CCOc1ccc(CNC(=O)C2CCCN(S(C)(=O)=O)C2)cc1OC (stereo unspecified)	0.258
CC(C)OC(=O)/C(=C\C=C\c1ccccc1)NC(=O)c1ccccc1	-0.143
O=C(Nc1ncc(Br)s1)C(Cc1ccccc1)n1cccc1 (stereo unspecified)	7 (active)
C/C(=N\NC(N)=S)c1ccc(Cl)s1	2.19
C/C(=N\NC(=O)c1c(Cl)c(C)nn1C)c1cccc(NC(=O)COc2ccccc2)c1	-0.103
CSc1nnc(CNC(=O)C23CC4CC(CC(C4)C2)C3)n1Cc1ccccc1	-0.331
CC(C)C(=O)NC(=S)N(Cc1ccccc1)Cc1ccccc1	9.57 (active)
CCN(CC)C(=O)N1c2ccccc2C=Cc2ccccc21	-0.214
CCCN1C2CCCC1CC(NC(=O)Nc1ccc(C(C)C)cc1)C2 (stereo unspecified)	0.407
COc1ccc(NC(=O)Nc2cc(C)ccc2F)cc1	0.0419

Compound	z-score
O=C(Nc1nc(-c2ccccn2)cs1)c1ccc(Br)s1	12.3 (active)
CCc1ccc2c(c1)/C(=C/C(=O)c1cccs1)C(=O)N2	-0.314
CCCCOc1c(Br)cc(/C=N/O)cc1OCC	2.8
COc1ccc2c(CC(=O)NC3CCCc4ccccc43)coc2c1 (stereo unspecified)	-0.484
CC1(C)Cc2[nH]c(=O)c(C#N)cc2CS1	0.0257
CCC(C(=O)NC1CCCC1)N(C(=O)Cn1nnc(-c2ccc(C)cc2)n1)C1CCCC1 (stereo unspecified)	-0.114
Cc1cc(C)cc(OCC(=O)N2CCCCCC2)c1	-0.242
CNC(=O)c1ccc(Oc2ccc(C(=O)NC)cc2)cc1	-0.0105
O=C(Cc1ccccc1)N/N=C/c1ccc([N+](=O)[O-])s1	0.543
CCOC(=O)c1ccccc1NC(=O)Cc1ccccc1OC	-0.663
CCn1c(NC(=O)C2CCCCC2)nc2ccccc21	0.0465
Cc1cc2nc3c(c(=O)n2[nH]1)CCCC3	-0.219
Cc1ccc(-n2c(SCC(=O)N3CC(=O)Nc4ccccc43)nc3ccccc3c2=O)cc1	-0.279
CCCC1S/C(=N/N=C/c2ccc(C)cc2)N(Cc2ccc(OC)cc2)C1=O (stereo unspecified)	0.151
CN(C)c1ccnc2sc3c(NCC(O)CO)ncnc3c12 (stereo unspecified)	-0.106

From PubChem BioAssay AID488969 (Vanderbilt High Throughput Screening Facility, 2010)
